Experimental data as given in PubChem BioAssay AID1159580 (chemical genetic matrix, 2015).
Hit rate of the full screen: of about 5,500 compounds, about 2,000 (36%) were called active. Inconclusive results (about 18%) are left out. No stated cut-off is given here; in the data, active means normalized growth mostly below about 0.91 (no sharp cut-off); inconclusive means no clear call, values can overlap the other calls; inactive means mostly above about 0.92. The list shows a part of the results.

Assay: chemical genetic growth profiling, strain panel (AID 1159580);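 further: tested at 20 µM; growth read once vehicle control cultures reached saturation at 30 °C; 1 = growth at the plate median or of vehicle wells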
Conditions: growth OD

Measured: normalized growth

CC(C)NCC(O)c1ccc2ccccc2c1 (stereo not drawn)
inactive: S. cerevisiae deletion strains, locus YJR066W, strain TOR1, stronger effect = lower value 0.936 | S. cerevisiae deletion strains, locus YJR075W, strain HOC1, stronger effect = lower value 1.02 | S. cerevisiae deletion strains, locus YKL009W, strain mrt4, stronger effect = lower value 0.998 | S. cerevisiae deletion strains, locus YKL068W, stronger effect = lower value 0.997 | S. cerevisiae deletion strains, locus YKL085W, strain MDH1 (second series), stronger effect = lower value 0.996 | S. cerevisiae deletion strains, locus YKL085W, strain MDH1, stronger effect = lower value 0.996 | S. cerevisiae deletion strains, locus YKL160W, strain elf1, stronger effect = lower value 0.994 | S. cerevisiae deletion strains, locus YKR001C, strain vps1, stronger effect = lower value 1.03 | S. cerevisiae deletion strains, locus YKR026C, strain gcn3, stronger effect = lower value 1 | S. cerevisiae deletion strains, locus YKR091W, strain srl3, stronger effect = lower value 1 | S. cerevisiae deletion strains, locus YLL001W, strain dnm1, stronger effect = lower value 1 | S. cerevisiae deletion strains, locus YLL026W, stronger effect = lower value 0.998 | S. cerevisiae deletion strains, locus YLL041C, strain sdh2, stronger effect = lower value 0.998 | S. cerevisiae deletion strains, locus YLR027C, strain aat2, stronger effect = lower value 1 | S. cerevisiae deletion strains, locus YLR039C, strain RIC1, stronger effect = lower value 1.04 | S. cerevisiae deletion strains, locus YLR058C, strain SHM2, stronger effect = lower value 1.01 | S. cerevisiae deletion strains, locus YLR102C, strain apc9, stronger effect = lower value 0.988 | S. cerevisiae deletion strains, locus YLR113W, strain HOG1, stronger effect = lower value 1.05 | S. cerevisiae deletion strains, locus YLR221C, strain rsa3, stronger effect = lower value 1.02 | S. cerevisiae deletion strains, locus YLR258W, strain gsy2, stronger effect = lower value 0.996 | S. cerevisiae deletion strains, locus YLR262C, strain YPT6 (second series), stronger effect = lower value 0.984 | S. cerevisiae deletion strains, locus YLR262C, strain YPT6, stronger effect = lower value 1.07 | S. cerevisiae deletion strains, locus YLR268W, strain sec22, stronger effect = lower value 0.989 | S. cerevisiae deletion strains, locus YLR320W, strain mms22, stronger effect = lower value 1.01 | S. cerevisiae deletion strains, locus YLR330W, strain CHS5, stronger effect = lower value 1.01 | S. cerevisiae deletion strains, locus YLR342W, strain FKS1 (second series), stronger effect = lower value 1.03 | S. cerevisiae deletion strains, locus YLR342W, strain FKS1, stronger effect = lower value 0.999 | S. cerevisiae deletion strains, locus YLR357W, strain rsc2, stronger effect = lower value 0.984 | S. cerevisiae deletion strains, locus YLR370C, strain arc18, stronger effect = lower value 1.02 | S. cerevisiae deletion strains, locus YLR371W, strain rom2, stronger effect = lower value 0.989 | S. cerevisiae deletion strains, locus YLR384C, strain iki3, stronger effect = lower value 1 | S. cerevisiae deletion strains, locus YLR418C, strain cdc73, stronger effect = lower value 0.997 | S. cerevisiae deletion strains, locus YML016C, strain PPZ1, stronger effect = lower value 1 | S. cerevisiae deletion strains, locus YML032C, strain rad52, stronger effect = lower value 1.01 | S. cerevisiae deletion strains, locus YML120C, strain ndi1, stronger effect = lower value 0.991 | S. cerevisiae deletion strains, locus YML124C, strain tub3, stronger effect = lower value 0.991 | S. cerevisiae deletion strains, locus YMR058W, strain fet3, stronger effect = lower value 1 | S. cerevisiae deletion strains, locus YMR078C, strain ctf18, stronger effect = lower value 0.998 | S. cerevisiae deletion strains, locus YMR125W, strain sto1, stronger effect = lower value 0.982 | S. cerevisiae deletion strains, locus YMR129W, stronger effect = lower value 0.98 | S. cerevisiae deletion strains, locus YMR205C, strain PFK2, stronger effect = lower value 0.981 | S. cerevisiae deletion strains, locus YMR223W, strain ubp8, stronger effect = lower value 0.997 | S. cerevisiae deletion strains, locus YMR231W, strain pep5, stronger effect = lower value 1 | S. cerevisiae deletion strains, locus YMR307W, strain GAS1, stronger effect = lower value 1.06 | S. cerevisiae deletion strains, locus YNL067W, strain RPL9B, stronger effect = lower value 1.04 | S. cerevisiae deletion strains, locus YNL071W, strain lat1, stronger effect = lower value 1 | S. cerevisiae deletion strains, locus YNL153C, strain GIM3, stronger effect = lower value 1.05 | S. cerevisiae deletion strains, locus YNL183C, strain NPR1, stronger effect = lower value 0.968 | S. cerevisiae deletion strains, locus YNL209W, strain ssb2, stronger effect = lower value 1 | S. cerevisiae deletion strains, locus YNL233W, strain BNI4, stronger effect = lower value 1.04 | S. cerevisiae deletion strains, locus YNL248C, strain rpa49, stronger effect = lower value 0.998 | S. cerevisiae deletion strains, locus YNL250W, strain rad50, stronger effect = lower value 0.992 | S. cerevisiae deletion strains, locus YNL271C, strain bni1, stronger effect = lower value 1.01 | S. cerevisiae deletion strains, locus YNL298W, strain CLA4, stronger effect = lower value 1 | S. cerevisiae deletion strains, locus YNL307C, strain MCK1, stronger effect = lower value 0.994 | S. cerevisiae deletion strains, locus YNL322C, strain KRE1 (second series), stronger effect = lower value 1 | S. cerevisiae deletion strains, locus YNL322C, strain KRE1, stronger effect = lower value 1.01 | S. cerevisiae deletion strains, locus YNR049C, strain mso1, stronger effect = lower value 0.999 | S. cerevisiae deletion strains, locus YNR052C, strain pop2, stronger effect = lower value 0.997 | S. cerevisiae deletion strains, locus YOL012C, strain htz1 1.41 | S. cerevisiae deletion strains, locus YOL147C, strain pex11, stronger effect = lower value 1 | S. cerevisiae deletion strains, locus YOR001W, strain rrp6, stronger effect = lower value 1 | S. cerevisiae deletion strains, locus YOR061W, strain CKA2, stronger effect = lower value 1.01 | S. cerevisiae deletion strains, locus YOR069W, strain VPS5, stronger effect = lower value 1.01 | S. cerevisiae deletion strains, locus YOR070C, strain gyp1, stronger effect = lower value 1 | S. cerevisiae deletion strains, locus YOR080W, strain dia2, stronger effect = lower value 0.998 | S. cerevisiae deletion strains, locus YOR083W, strain WHI5, stronger effect = lower value 0.991 | S. cerevisiae deletion strains, locus YOR106W, strain vam3, stronger effect = lower value 1.04 | S. cerevisiae deletion strains, locus YOR136W, strain idh2, stronger effect = lower value 0.997 | S. cerevisiae deletion strains, locus YOR144C, strain elg1, stronger effect = lower value 0.99 | S. cerevisiae deletion strains, locus YOR184W, strain ser1, stronger effect = lower value 0.978 | S. cerevisiae deletion strains, locus YOR231W, strain MKK1, stronger effect = lower value 1.06 | S. cerevisiae deletion strains, locus YOR265W, strain rbl2, stronger effect = lower value 0.99 | S. cerevisiae deletion strains, locus YOR270C, strain vph1, stronger effect = lower value 1.02 | S. cerevisiae deletion strains, locus YOR290C, strain snf2, stronger effect = lower value 0.993 | S. cerevisiae deletion strains, locus YOR316C, strain cot1, stronger effect = lower value 0.992 | S. cerevisiae deletion strains, locus YPL051W, strain arl3, stronger effect = lower value 1.01 | S. cerevisiae deletion strains, locus YPL055C, strain LGE1, stronger effect = lower value 1.06 | S. cerevisiae deletion strains, locus YPL078C, strain atp4, stronger effect = lower value 1.01 | S. cerevisiae deletion strains, locus YPL106C, strain sse1, stronger effect = lower value 0.983 | S. cerevisiae deletion strains, locus YPL240C, strain hsp82, stronger effect = lower value 0.997 | S. cerevisiae deletion strains, locus YPL256C, strain CLN2, stronger effect = lower value 1.02 | S. cerevisiae deletion strains, locus YPR119W, strain clb2, stronger effect = lower value 0.99 | S. cerevisiae deletion strains, locus YPR141C, strain kar3, stronger effect = lower value 0.994 | S. cerevisiae deletion strains, locus YPR163C, strain tif3, stronger effect = lower value 0.99 | S. cerevisiae deletion strains, locus YPR167C, strain met16, stronger effect = lower value 0.989 | S. cerevisiae deletion strains, strain wtn01, stronger effect = lower value 1.03 | S. cerevisiae strains, strain wild type, stronger effect = lower value 1.01
